Results reported in PubChem BioAssay (NCATS).
Records with an inconclusive call do not appear. Values without a mark were called inactive. Calls of active or inactive are those of the source. The call rests on the fitted dose curve; in most records, active means well fitted inhibition curve with a large enough effect in the repeat runs; inconclusive means weak or mixed curves; inactive means flat fitted curve, though single readings scatter.

The compounds below were run against Cytochrome P450 2D6 (Homo sapiens) (UniProt P10635) (assay: Cytochrome P450 family 2 subfamily D member 6 (CYP2D6) small molecule antagonists: luciferase biochemical (cell-free) qHTS assay (AID 1645840; further: nearly all actives have a fitted effect of over 55% in size)). Conditions: P450-Glo CYP2D6 enzyme, luciferin luminescence, 1 h; series mostly up to 57.4 µM; activity change, negative = inhibition: at the top concentration.
Description: National Center for Advancing Translational Sciences [NCATS] Assay Overview: Cytochrome P450 (CYP) enzymes are membrane-bound hemeproteins that play a key role in metabolism of drugs and xenobiotics. Assaying the effect of chemicals on CYP isozymes is useful to minimize the adverse drug reactions and toxicities in drug development process. Chemical compounds were tested for their effect on CYP enzyme activities by using P450-Glo (TM) screening systems (Promega Corporation, Madison, WI). These systems provide a luminescent method containing proluciferin substrates and are converted to luciferin products by CYP isozymes. The luciferin products formed are detected with a luciferin detection reagent, and the amount of light produced is proportional to CYP activity. P450-Glo (TM) CYP2D6 screening system (Catalog. No. V9890) was used to detect the compounds that interfere in CYP2D6 activity.
Assay Protocol Summary: Two ul of enzyme-substrate mix was dispensed into medium binding white/solid 1536-well plates (Greiner Bio-One North America Inc., Monroe, NC) using a Flying Reagent Dispenser (FRD, Aurora Discovery, San Diego, CA). […] The assay plates were incubated at room temperature for 10 min. Then 2 ul of NADPH regeneration solution was added to each well of the assay plates using an FRD and incubated at room temperature for 1 h. The reaction was stopped by adding 4 ul of detection reagent using an FRD and after 20 min incubation at room temperature, the luminescence signal was measured using a ViewLux plate reader (Perkin Elmer, Shelton, CT). Data were expressed as relative luminescence units.
On the % scale 0 is the no-effect control and ±100 the full control effect; potency means the concentration at half of the fitted maximal effect.

Sequence of Cytochrome P450 2D6 (Homo sapiens) (P10635 whole entry, looked up): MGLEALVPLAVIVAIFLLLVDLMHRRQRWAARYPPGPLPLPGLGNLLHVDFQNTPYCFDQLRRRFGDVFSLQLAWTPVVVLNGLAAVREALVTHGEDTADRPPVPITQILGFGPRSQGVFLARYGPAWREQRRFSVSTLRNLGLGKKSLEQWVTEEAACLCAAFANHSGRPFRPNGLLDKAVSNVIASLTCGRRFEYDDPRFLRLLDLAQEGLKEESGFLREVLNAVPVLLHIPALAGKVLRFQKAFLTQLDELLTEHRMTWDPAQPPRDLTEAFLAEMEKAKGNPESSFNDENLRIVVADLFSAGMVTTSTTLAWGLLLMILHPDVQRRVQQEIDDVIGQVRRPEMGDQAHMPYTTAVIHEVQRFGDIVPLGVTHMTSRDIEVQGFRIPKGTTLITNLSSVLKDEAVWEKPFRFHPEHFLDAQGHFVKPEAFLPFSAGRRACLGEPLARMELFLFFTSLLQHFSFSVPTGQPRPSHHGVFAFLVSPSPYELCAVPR

SMILES	activity change, negative = inhibition [%]	Potency
NCc1cccnc1	-3.65	
CN1C[C@@H](NS(=O)(=O)N(C)C)C[C@@H]2c3cccc4c3c(cn4C)C[C@H]21		2.19 µM (active)
CCOC(=O)c1ncn2c1CN(C)C(=O)c1c(I)cccc1-2	0.594	
CN1C(=O)CN=C(c2ccccc2)c2cc([N+](=O)[O-])ccc21	-12.4	
CCCOC(=O)Cc1ccc(OCC(=O)N(CC)CC)c(OC)c1	12.9	
CCCC(C)C1(CC)C(=O)N=C(S)NC1=O (stereo not given)	3.38	
C[N+]1(C)[C@@H]2CC[C@H]1CC(OC(=O)C(CO)c1ccccc1)C2 (stereo not given in full)	-21.7	
C[C@H](CN1CCOCC1)C(C(=O)N1CCCC1)(c1ccccc1)c1ccccc1		38.6 µM (active)
Oc1ccc2[nH]cc(CCCCN3CC=C(c4ccccc4)CC3)c2c1		0.195 µM (active)
OC(O)C(Cl)(Cl)Cl	2.77	
CC1N=C(N)OC1c1ccccc1 (stereo not given)		4.92 µM (active)
CN1[C@@H]2CC[C@H]1CC(OC(=O)c1cc(Cl)cc(Cl)c1)C2 (stereo not given in full)		0.0436 µM (active)
COCC(=O)N(c1c(C)cccc1C)C(C)C(=O)OC (stereo not given)	4.78	
C[C@]12CC[C@H]3[C@@H](CC=C4C[C@@H](O)CC[C@@]43C)[C@@H]1CC[C@@H]2O	1.06	
COc1ccc2[nH]cc(CCN(C(C)C)C(C)C)c2c1		3.25 µM (active)
O=C(NC(=O)c1c(F)cccc1F)Nc1cc(Cl)c(OC(F)(F)C(F)C(F)(F)F)cc1Cl (stereo not given)	7.49	
CCCCCCCCC(=O)NCc1ccc(O)c(OC)c1		13.8 µM (active)
CN(C)CCc1c[nH]c2ccccc12		62.8 µM (active)
CN(C)CCc1c[nH]c2cccc(O)c12		12.5 µM (active)
CCN(Cc1ccc(Cl)nc1)/C(=C/[N+](=O)[O-])NC	5.83	

SMILES	activity change, negative = inhibition [%]	Potency
COc1ccc(C(=O)N2CCCC2=O)cc1	-0.0751	
COc1ccc2c(C(=O)c3ccc(Cl)cc3)c(C)n(CC(=O)O)c2c1	-2.2	
CCOC(=O)c1cncn1C(C)c1ccccc1 (stereo not given)	2.22	
COc1cc(CC#N)cc(OC)c1OC	-3.09	
CCc1ccc(C2CCNCC2)cc1		0.347 µM (active)
O=C(N[C@@H]1N=C(c2ccccc2F)c2cccc3c2N(CC3)C1=O)c1cc2ccccc2[nH]1	8.48	
Cc1nnc2n1-c1sc(CCc3ccc(CC(C)C)cc3)cc1C(c1ccccc1Cl)=NC2C (stereo not given)		27.5 µM (active)
c1cc2c(c(N3CCNCC3)c1)OCCO2	0.894	
CC(Cc1ccc2c(c1)OCO2)NO (stereo not given)		61.1 µM (active)
CC[C@H]1C[C@@H]2C[C@H]3c4[nH]c5ccc(OC)cc5c4CCN(C2)[C@@H]13		0.278 µM (active)
C[N+]1(CCC(C(N)=O)(c2ccccc2)c2ccccc2)CCCCC1		15.5 µM (active)
ClC1=C(Cl)C2(Cl)C(CBr)CC1(Cl)C2(Cl)Cl (stereo not given)	13.9	
Nc1ccccc1C(=O)OCC(O)CO (stereo not given)	7.08	
CC1Sc2c(C(=O)O)c(=O)c3cc(F)c(N4CCNCC4)cc3n21 (stereo not given)	6.23	
CCCCCCCCCCCC[N+](C)(C)CCOc1ccccc1		1.74 µM (active)
C1CN2CCC1CC2	17	
C[C@@H]1O[C@@H](O[C@@H]2C=C3CC[C@@H]4[C@H](CC[C@]5(C)[C@@H](c6ccc(=O)oc6)CC[C@]45O)[C@@]3(C)CC2)[C@H](O)[C@H](O)[C@H]1O	3.19	
Nc1ccc(N)cc1		3.09 µM (active)
CCC1(c2cccc(O)c2)CCCCN(C)C1 (stereo not given)		13.8 µM (active)
c1ccc2nc(N3CCNCC3)ccc2c1	-17.3	
